From PubChem BioAssay AID2391 (Southern Research Specialized Biocontainment Screening …, 2010)
Among all 310,000 compounds or so, about 410 (0.13%) were called active. Not shown: some 2% with an inconclusive outcome. How the calls were made is not given here. The list is a sample of the results. Results with a measured potency or affinity are listed apart.

assay: inhibition of RSV-induced cytopathic effect – HEp-2 cells, primary 10 µM value included (AID 2391); conditions: at 10 µM, active compounds read high

| Structure (SMILES) | CPE inhibition |
| --- | --- |
| CCOc1ccc(C(=O)CN2C(=O)NC3(CCCCCC3)C2=O)cc1 | 1.63% (inactive) |
| COc1cc2c(cc1OC)C(C)N(C(=O)c1ccc(Br)o1)CC2 (stereo not given) | 4.76% (inactive) |
| COc1cc2c(cc1OC)C(C)N(C(=O)c1ccc(C)o1)CC2 (stereo not given) | 3.08% (inactive) |
| COc1cc2c(cc1OC)C(C)N(C(C)=O)CC2 (stereo not given) | -1.08% (inactive) |
| COc1cc2c(cc1OC)C(C)N(C(=O)/C=C/c1cc(OC)c(OC)c(OC)c1)CC2 (stereo not given) | 1.08% (inactive) |
| Cc1ccc(NC(=O)c2c(F)cccc2Cl)cc1S(=O)(=O)N1CCOCC1 | 2.31% (inactive) |
| COc1ccc(N2C(=O)C(CC(=O)Nc3ccccc3)N(Cc3ccccn3)C2=S)cc1 (stereo not given) | 4.08% (inactive) |
| CCOc1ccc(NC(=O)CC2C(=O)N(c3ccc(OC)cc3)C(=S)N2Cc2ccccn2)cc1 (stereo not given) | -1.46% (inactive) |
| CCOc1ccc(NC(=O)CC2C(=O)N(c3ccccc3)C(=S)N2Cc2ccccn2)cc1 (stereo not given) | 7.95% (inactive) |
| CCOc1ccc(NC(=O)CC2C(=O)N(c3ccccc3)C(=O)N2Cc2ccccn2)cc1 (stereo not given) | 3.73% (inactive) |
| CCCCCc1cc(=O)oc2c(C(CCN3CCCCC3)c3ccc(OC)cc3)c(OC)cc(OC)c12 (stereo not given) | -3.75% (inactive) |
| C[C@@]12C(=O)N(c3ccc(F)cc3)C(=O)N1[C@@H]1c3ccccc3OC[C@@H]1[C@H]2c1ccccc1 | 6.7% (inactive) |
| COc1cccc2c1c(NC(=O)Nc1ccc(F)cc1F)nn2C | 1.98% (inactive) |
| COc1cccc2c1c(NC(=O)c1cc(C)on1)nn2C | 2.09% (inactive) |
| CC(=O)Nc1ccc(NC(=O)C2CCC(N3C(=O)C4C5C=CC(C6CC56)C4C3=O)CC2)cc1 (stereo not given) | 1.77% (inactive) |
| CC(C(=O)N1CCCC1)N1CCN(S(=O)(=O)c2ccc(C(C)(C)C)cc2)CC1 (stereo not given) | 0.2% (inactive) |
| Cc1ccc(CSCC(=O)Nc2ccccc2F)cc1 | 0.6% (inactive) |
| Cc1c(NC(=O)CSCc2ccccc2)cccc1C(=O)O | -0.3% (inactive) |
| O=C(CSc1nc2ccccc2s1)N/N=C/c1ccco1 | 0.58% (inactive) |
| Cn1cccc1Cc1nnc(SCC(=O)Nc2ccc3c(c2)OCCO3)n1-c1ccc(F)cc1 | 0.23% (inactive) |
| Cc1ccc(C(=O)N[C@H](C(=O)OCC(=O)Nc2cccc(S(N)(=O)=O)c2)C(C)C)cc1 | -0.34% (inactive) |
| O=C(NC1CCCCC1)c1ccc(N2CCCC2=O)cc1 | 2.08% (inactive) |
| Cn1ncc(Br)c1C(=O)N1CCOCC1 | 3.84% (inactive) |
| COC(=O)c1cc(S(=O)(=O)N2CCC(C)CC2)ccc1F | 0.31% (inactive) |
| O=C(CNC(=O)c1ccccc1F)NCCOc1ccccc1Cl | 0.24% (inactive) |

| Structure (SMILES) | CPE inhibition |
| --- | --- |
| O=C(NCCOc1ccccc1Cl)C(=O)NCCOc1ccccc1Cl | 3.63% (inactive) |
| CC1CCN(C(=O)COc2ccccc2F)CC1 | 4.04% (inactive) |
| CCN1C(=O)[C@H]2[C@@H](c3ccc(C)cc3)N3C(=O)N(c4cccc(Cl)c4)C(=O)[C@@]3(CC(C)C)[C@H]2C1=O | 3.11% (inactive) |
| N#Cc1ccc(CSc2nnc(-c3cccnc3)n2-c2ccccc2)cc1 | 0.49% (inactive) |
| Cc1ccc2c(C)c(C(=O)N3CCN(c4cnccn4)CC3)oc2c1C | 16.7% (inactive) |
| Cc1ccc2c(C)c(C(=O)N3CCN(Cc4ccccn4)CC3)oc2c1C | 1.72% (inactive) |
| CC(C)N(CCO)Cc1nc(C(c2ccccc2)c2ccccc2)no1 | -0.29% (inactive) |
| Cc1c(C(=O)NCC2CCCO2)oc2ccc(Br)cc12 (stereo not given) | 3.18% (inactive) |
| O=C(NCc1ccccc1)c1ccc(NC(=O)C2CCCO2)cc1 (stereo not given) | 0.29% (inactive) |
| Cc1ccc(-n2c(SCC(=O)N3CC(=O)Nc4ccccc43)nc3ccccc3c2=O)cc1 | 3.64% (inactive) |
| O=C1CN(C(=O)CSc2nc3ccccc3c(=O)n2Cc2ccc(F)cc2)c2ccccc2N1 | 16.3% (inactive) |
| O=C(COC(=O)CNC(=O)c1ccc(Cl)cc1)NC1CCCCCC1 | -0.18% (inactive) |
| CCOCCCNC(=O)C1CCCN1C(=O)NC1CCCCC1 (stereo not given) | 1.83% (inactive) |
| CCOC(=O)N/N=C(\C)c1cccs1 | -0.75% (inactive) |
| Nc1ccc(-c2nc3ccccc3[nH]2)cc1 | -0.76% (inactive) |
| Nc1ccc(-c2nc3ccccc3o2)cc1 | 2.51% (inactive) |
| Cc1ccc(S(=O)(=O)Nc2ccc3nc(-c4cccn4C)[nH]c3c2)cc1 | 2.21% (inactive) |
| O=C(Nc1ccc(S(=O)(=O)Nc2nccs2)cc1)C1CCCCC1 | 1.14% (inactive) |
| O=C(NC(=S)Nc1ccc(S(=O)(=O)Nc2nccs2)cc1)C1CC1 | -0.1% (inactive) |
| O=C(c1cccc(N2C(=O)C3C4C=CC(C4)C3C2=O)c1)N1CCN(c2ccccc2)CC1 (stereo not given) | 3.62% (inactive) |
| O=C(c1cccc(N2C(=O)C3C4C=CC(C4)C3C2=O)c1)N1CCN(c2ccccc2F)CC1 (stereo not given) | 1.69% (inactive) |
| Cc1ccc(S(=O)(=O)NCCC(=O)NCC(c2ccc(F)cc2)N2CCOCC2)cc1 (stereo not given) | -0.75% (inactive) |
| COc1ccc(CNC(=S)Nc2cccc(OC)c2)cc1 | 0.93% (inactive) |
| CCOc1cc(S(=O)(=O)N(CC)CC)ccc1Br | 0.38% (inactive) |
| COc1ccccc1CNC(=O)CN(C)S(=O)(=O)c1ccc(Br)s1 | 3.3% (inactive) |
